Compound activity from PubChem.
This is one part of a sample in which hits are shown more often than they occur.
Pf Dd2 growth: inhibitors of Plasmodium falciparum Dd2 growth; P. falciparum Dd2 growth, SYBR Green, 72 h; Potency, µM (doses to about 28.9 µM), hits mostly inhibitors; actives 4.3% (n = 120,000); active means well fitted inhibition curve with a large enough effect; further: nearly all actives have a fitted effect of over 65% in size
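Infected erythrocytes (Dd2, 0.3% parasitemia, 2.5% hematocrit final) are added to compound in RPMI-1640/Albumax II medium, grown 72 h at 37C in low oxygen, then lysed with saponin/Triton-X containing SYBR Green and read by fluorescence.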
Numbers stand for hits; – = inactive; [ ] = another dose, or the depositor's remark.

SMILES	Pf Dd2 growth
COc1cc(NC(=O)CC[C@H]2NC(=O)c3ccccc3NC2=O)ccc1-n1nc(C)cc1C	–
COCCNC(=O)C1CCN(C(=O)c2ncn3c2COC(c2ccc(F)cc2)C3)CC1 (centres undefined)	–
COC(=O)c1c(NC(=O)c2cc(OC)c(OC)c(OC)c2Br)sc2c1CCC(C)C2 (centres undefined)	–
CC(C)(C)CC(=O)N1CCN2C(=O)c3ccc(Cl)cc3NC(=O)[C@H]2C1	–
COc1ccc(-c2nn(-c3ccccc3)cc2CN2CCC(F)CC2)c(F)c1	11.2µM
CCc1c(C(=O)N[C@@H]2COCC[C@H]2OCc2ccccn2)csc1C	–
CC(C)(C)CNCC1(O)CCCN(Cc2cccc(F)c2F)C1=O (centres undefined)	4.47µM
CC1CN(C(=O)N2CCC(C(=O)NCCC3=CCCCC3)CC2)c2cc(Cl)ccc2O1 (centres undefined)	–[5.79 µM]
Cc1ccc(C2Cn3cnc(C(=O)N4CCC(C(=O)NCc5cc(F)ccc5F)CC4)c3CO2)cc1 (centres undefined)	–
O=C(Cc1ccc(N(Cc2ccc(F)cc2)C(=O)c2ccco2)cc1)NCc1ccc(F)cc1	–
Cc1ccc(C2(O)CCN(CC(c3ccccc3)c3ccccc3)CC2)nc1	2.8µM
O=C(C[C@H]1NC(=O)c2ccccc2NC1=O)Nc1cccc2ncccc12	–
CCCNC1CNC1	–
O=C1NC[C@@H](CCC(=O)N2CCC(O)CC2)N2C[C@@H](NCc3ccccc3)C[C@@H]12	–
CC1CCCCN1C(=O)CSc1n[nH]c(-c2ccccc2Cl)n1 (centres undefined)	–
COc1cc(F)ccc1-c1ccnc2nc(CCc3ccccc3)nn12	–
CCCCN(CCCC)CC(O)Cn1cc(/C=C/C(=O)c2ccccc2)c2ccccc21 (centres undefined)	0.89µM
C=CCNC(=O)N1CC[C@H]2CC(=O)N(CCc3cccc(OC)c3OC)CC[C@H]2C1	–
COc1cc(C)c2c(c1C)C[C@H](C(C)C(=O)NCc1cccs1)CC2 (some centres undefined)	11µM
CCCNC(=O)CSc1nc(-c2ccc(OC)cc2)cc(C(F)(F)F)n1	–
COc1ccccc1[C@@H]1CN(C(=O)c2cc(C(C)C)[nH]n2)C[C@H]1C(=O)O	–
COc1ccc(-c2nn(-c3ccccc3)cc2CN2CCC(CO)CC2)c(F)c1	–
COc1ccc2[nH]c3c(c2c1)CCNC31CCN(C(=O)CN2CCCC2=O)CC1	–
Fc1ccc(-c2ccc3ncc(Nc4ccc(Cl)cn4)n3n2)cc1	–
CCOC(=O)c1c(C)[nH]c(C)c1S(=O)(=O)N1CCCC(C(=O)Nc2cccc(C)n2)C1 (centres undefined)	–
SMILES	Pf Dd2 growth
Cn1nc(-c2ccccc2F)c2cc(C(=O)Nc3cc(F)ccc3F)sc21	–
CN1CC(=O)N(C2CCCNCC2)Cc2c1ncnc2N1CCC(N2CCCC2)CC1 (centres undefined)	–
O=C(Cn1ccn2nc(-c3ccc(F)cc3)c(CO)c2c1=O)Nc1cccc(C(F)(F)F)c1	–
CCOC(=O)c1cc(S(=O)(=O)NCc2ccc(F)cc2)[nH]n1	–
Cn1cc(C(=O)NCCc2ccccc2)c(=O)c2cc(S(=O)(=O)N3CCCCCC3)ccc21	13µM
COc1ccc(-c2c(C)c3cc(OC(=O)N4CCOCC4)ccc3oc2=O)cc1	–
COc1ccc(C(CNC(=O)Cc2ccc(Cl)cc2)N2CCOCC2)cc1 (centres undefined)	–
CNCCN1C(=O)CC[C@H]2CN(C(=O)CCc3ccsc3)CC[C@H]21	–
CC(C)CC(=O)NC[C@@H]1C[C@H](F)CN1C(=O)CCCc1cccs1	–
C[C@H]1CN(C(=O)c2nn(C)c3ccccc23)C[C@@H]1c1nc(-c2ccncc2)no1	–
Cc1ccc(Cn2nnc(C(=O)Nc3ccc(F)c(F)c3)c2N)cc1	0.891µM
O=C(c1ccccn1)N1CCCC2(CNc3ccccc3[S+](=O)([O-])N2)C1 (centres undefined)	–
COC(=O)c1c(-c2ccc(Cl)cc2)noc1N1CCN(c2ccc(C)cc2C)CC1	8.9µM
N#Cc1cc2c(nc1SCC(=O)Nc1ccc(Cl)c(C(F)(F)F)c1)C1CCN2CC1	5µM
Cc1ccccc1Oc1ncccc1CNCc1cc2c(cc1Cl)OCO2	–
COc1ccc(S(=O)(=O)N2CCOC[C@H](Oc3ccccc3)C2)cc1	–
CC(=O)Nc1ccc(C2OC(=O)N(Cc3cccc(F)c3)C2C(=O)NCC2CCCO2)cc1 (centres undefined)	–
CCOC(=O)c1[nH]c(C)c(CCC(=O)NCc2ccccc2)c1C	–
CN(C)c1ccc(C(=O)N2CC[C@@H](CC(=O)O)[C@@H](CCN3CCN(c4ccc(F)cc4)CC3)C2)cc1	–
COc1ccc(CCN2C(=O)N(c3ccccc3)C(=O)C2CC(=O)Nc2ccccc2)cc1 (centres undefined)	–
CCNc1ncnc2sc3c(c12)CCN(C(=O)CCOC)C3	–
CC[C@H]1CN(C(=O)Nc2cccc(C(F)(F)F)c2)CC[C@H]1CC(=O)N(C)CCC#N	–
COc1cccc(CN2C(=O)C3(SCC(=O)N3c3ccc(C(C)C)cc3)c3ccccc32)c1 (centres undefined)	–
CN(C(=O)Cn1cccc1-c1nc(-c2ccc3c(c2)OCO3)no1)c1ccccc1	–
COc1ccc2c(c1)nc1n2[C@@H](CN(Cc2nccs2)Cc2nccs2)COC1	–
SMILES	Pf Dd2 growth
CCN(CC)CC(C)CNC(=O)c1cc(-c2ccc(Br)s2)nc2ccccc12 (centres undefined)	11.2µM
O=C(Nc1cccc(Cl)c1)C1CCN(c2cc(C(F)(F)F)ncn2)CC1	–
CCOc1ccc2c(c1)c(=O)c(S(=O)(=O)c1ccc(C)cc1)cn2CC(=O)Nc1ccc(C)cc1	–
CCOC(=O)c1cc(-c2ccccc2)n(CC(=O)NCc2ccc(C)cc2)c1C	–
Cc1cnc(C2CCC2)n1C1CCN(C(=O)C2(c3ccccc3)CC2)CC1	13µM
CCN(C(=O)c1cc2c(=O)oc3ccc(C)cc3c2s1)c1cc(OC)ccc1OC	–
COc1ccc(CNC(=O)[C@@H]2C[C@@H](c3ccc(F)cc3)N(Cc3ccccc3)C2)cc1OC	–
Cn1ccc(NC(=O)[C@@H]2C[C@@H](c3ccc(F)cc3)N(Cc3ccccc3)C2)n1	13µM
CCCc1nc2sc3c(N4CCCCC4)ncnc3c2c2c1CCCC2	–
CCOc1ccc(S(=O)(=O)c2cn(Cc3cc(C)ccc3C)c3ccc(OCC)cc3c2=O)cc1	10µM
Cc1c(C(=O)Nc2ccccc2Cl)oc2ccc(S(=O)(=O)N3CCCCC3)cc12	–
CC1=NOC2(CCN([S+](=O)([O-])c3ccccc3)C2)C1 (centres undefined)	–
COC[C@@H]1CN(C(=O)Cc2ccc(OC)cc2)C[C@H]1c1nc(C)no1	–
O=C1CC2CCN(Cc3cccc(C(F)(F)F)c3)CC2CCN1 (centres undefined)	–
CN1CCN(c2ncc(C(=O)O)c(-c3ccccc3)n2)CC1	–
CCC1CCCCN1CCCNC(=O)c1cc2c(Cl)nc3ccc(C)cc3c2s1 (centres undefined)	3.55µM
COc1cncc([C@@H](NC2CSCCSC2)C2CC(O)C2)c1 (some centres undefined)	–
O=S(=O)(c1ccccc1Cl)N1CCCC1c1nncn1C1CCCC1 (centres undefined)	–
COCCNC(=O)CCC[C@@H]1[C@H]2CCCN3CCC[C@@H](CN1C)[C@@H]23	–
O=C(NCc1ccccc1Cl)c1csc(N2CCN(c3ccc(F)cc3)CC2)n1	–
CC(=O)NC[C@H]1CCN(C(=O)NCc2ccc(F)cc2)C[C@H]1N(C)C	–
O=C(NC1CCCCC1)N1CC(c2nc(CCOCC3CC3)no2)C1	–
O=C1CC2(CCN(C(=O)c3ccccc3)CC2)Oc2cc(Cl)ccc21	–
CCC(=O)N1CCc2sc(C(=O)NCc3ccc(Cl)cc3)cc2C1	–
CC(=O)N1CCc2c(sc3c2c(=O)n(-c2ccccc2)c(=O)n3CC(=O)Nc2cccc(C)c2)C1	–
